# Compound activity: PubChem, Milwaukee Institute for Drug Discovery
# Cy5 interf NS3h – counter-screen for HCV NS3 helicase inhibitors: fluorescence interference; 16,000 compounds, 6% hits; fluorescence interference ratio at 100 µM; Cy5-dT15 DNA with NS3h; actives lie on both sides; signal over control mean, under 1 quenches;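 active = compound fluorescence over control fluorescence at most 0.8, a quencher, or at least a set upper limit, an enhancer; inactive = ratio between 0.8 and the set upper limit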
# NS3h inh CB – hepatitis C NS3 helicase inhibition, primary screen. AID 687043. NS3h Cy5-dT15 DNA binding, fluorescence polarization. 16,000 compounds, 1.6% hits. inhibition, % at 100 µM;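 active = inhibition above the average over every tested compound plus 3 SD, cut at about 40% in these data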
# NS3h confirm – confirmation of hepatitis C virus NS3 helicase inhibitors; shares compounds with NS3h inh CB; AID 720485; 240 compounds, 20% hits; inhibition, % at 100 µM; NS3h binding to Cy5-dT15 DNA, fluorescence polarization;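 active = percent inhibition of 50% or more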
# SSB FP counter – disrupts E. coli SSB binding to DNA in counter-screen; E. coli SSB binding Cy5-dT15, fluorescence polarization; inhibition, % at 100 µM; 240 compounds, 40% hits; shares compounds with NS3h inh CB;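 active = inhibition of at least 50%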;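 note: displacers lower Cy5 polarization so higher inhibition means more SSB displaced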
# Target sequence (P0AGE0 whole entry, looked up): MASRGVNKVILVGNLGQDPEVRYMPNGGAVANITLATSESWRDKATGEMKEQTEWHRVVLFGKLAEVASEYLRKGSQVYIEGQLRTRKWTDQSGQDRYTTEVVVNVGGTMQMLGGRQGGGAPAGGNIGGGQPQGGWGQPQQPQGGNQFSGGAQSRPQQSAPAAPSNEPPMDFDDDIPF
# Cy5 SSB interf – enhances or quenches Cy5-DNA fluorescence with E. coli SSB | fluorescence interference ratio at 100 µM | Cy5-dT15/E. coli SSB fluorescence interference; actives lie on both sides | 240 compounds, 8% hits | shares compounds with NS3h inh CB | AID 720487;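 active = fluorescence interference ratio at or above 1.2, signal boosting, or at or below 0.8, signal quenching; inactive = ratio between 0.8 and 1.2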;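 note: ratio of compound well signal to mean negative control signal so 1 means no effect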
# Cy5 fluor confirm – Cy5 fluorescence interference, confirmation counter-screen; fluorescence interference ratio at 100 µM, hits read low; AID 720489; 240 compounds, 44% hits; shares compounds with NS3h inh CB; Cy5-dT15 DNA/NS3h fluorescence interference counterscreen;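 active = fluorescence interference ratio at or below 0.8 quencher or at or above a set limitenhancer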;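 note: ratio of compound fluorescence to mean of negative controls so 1 means no interference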
# * = called active by the depositor; . = no result shown. Hits are enriched below; roughly 6.9% of the tested compounds scored in any of these assays.
SMILES,Cy5 interf NS3h,NS3h inh CB,NS3h confirm,SSB FP counter,Cy5 SSB interf,Cy5 fluor confirm
O=C(CSc1ncn(-c2ccccc2)n1)c1ccc(Br)cc1,0.99,4,.,.,.,.
Cc1cccc(Cl)c1NC(=O)C1CC(=O)N(c2ccc(Br)cc2)C1 (configuration not stated),1.1,19,.,.,.,.
CCOc1ccccc1NC(=O)c1c(NC(=O)C(C)(C)C)sc2c1CCCCC2,1.1,0,.,.,.,.
COc1ccc(OCC(=O)Nc2cccc(C(C)=O)c2)cc1,1.1,5,.,.,.,.
COc1ccc(C(=O)NCCCNc2ccc([N+](=O)[O-])cc2Cl)cc1OC,0.98,16,.,.,.,.
C=CCN1C(=O)/C(=C\c2ccccc2OCc2ccc(Cl)cc2)SC1=S,0.99,16,.,.,.,.
Cc1ccc(S(=O)(=O)N(CCc2ccccc2)CC(=O)NCc2cccnc2)cc1,1.1,10,.,.,.,.
CCCNC(=O)c1cc2nc(-c3ccc(OC)cc3)cc(C(F)(F)F)n2n1,0.91,12,.,.,.,.
Cc1ccc(C(=O)Oc2cccc(C3C4=C(Nc5c3c(=O)n(C)c(=O)n5C)c3ccccc3C4=O)c2)cc1 (configuration not stated),1,5,.,.,.,.
CCC(=O)Nc1ccc(NC(=O)c2ccc(Br)o2)cc1,1,-3,.,.,.,.
COc1cc(C(N)=O)cc(OC)c1OC,1,3,.,.,.,.
O=C(Nc1ccc2ccccc2c1)c1ccc(-c2cccc(Cl)c2)o1,0.94,5,.,.,.,.
Cc1ccc(-n2c(-c3ccccc3F)nc3c(cnn3-c3ccccc3)c2=O)cc1,1.2,41*,3,7,1.1,0.77*
CN1C=C(C(F)(F)F)C=C/C1=C(/C#N)c1nc2ccccc2s1,1.1,40,0,9,0.9,0.71*
Cc1occc1C(=O)O/N=C(/N)c1ccccc1,1,-6,.,.,.,.
CC(=O)n1nc(C)c2c1CC(C)(C)CC2=O,1.1,0,.,.,.,.
Cc1cc(C)c(N2C(=O)NC(=O)C(=Cc3ccoc3)C2=O)c(C)c1,1,42*,.,.,.,.
COc1cc(C(=O)NC(NC(=S)Nc2cc(Cl)ccc2Cl)C(Cl)(Cl)Cl)cc(OC)c1OC (configuration not stated),0.92,7,.,.,.,.
Cc1ccc(C(O)=C2C(=O)C(=O)N(CCCC(=O)O)C2c2ccc(Br)cc2)cc1 (configuration not stated),1.2*,9,.,.,.,.
O=C(O)CCN1C(=O)/C(=C/c2cn(-c3ccccc3)nc2-c2ccc(Br)cc2)SC1=S,0.97,146*,35,25,0.92,0.87
COc1cc(-c2cc(C(F)(F)F)n3ncc(C(=O)NCc4cccnc4)c3n2)cc(OC)c1OC,1.1,-1,.,.,.,.
Cc1ccc(C(O)(CNCc2ccccc2)c2ccc(Br)cc2)cc1 (configuration not stated),0.93,7,.,.,.,.
CCOC(=O)C(CC(C)C)NC(=O)CCN1C(=O)c2ccccc2C1=O (configuration not stated),0.94,14,.,.,.,.
COc1ccc(C(=O)CC(c2ccc(C(C)C)cc2)S(=O)(=O)c2ccc(C)cc2)cc1 (configuration not stated),0.73*,18,.,.,.,.
C/C(=N/N=C1\NC(=O)C(CC(=O)Nc2ccccc2C(F)(F)F)S1)c1ccccc1 (configuration not stated),1.2,-18,.,.,.,.
SMILES,Cy5 interf NS3h,NS3h inh CB,NS3h confirm,SSB FP counter,Cy5 SSB interf,Cy5 fluor confirm
COC(=O)CNC(=O)c1cccc([N+](=O)[O-])c1,1.1,2,.,.,.,.
Cc1cc(C(=O)O)ccc1-n1c(C)ccc1C,1.4*,101*,100*,108*,0.93,0.98
CCc1ccc(OCC(=O)Nc2cccc(OC)c2)cc1,0.74*,14,.,.,.,.
Cc1csc(-c2cc3ccc(OCc4c(F)cccc4Cl)cc3oc2=O)n1,0.87,22,.,.,.,.
O=C(COc1ccc([N+](=O)[O-])cc1)Nc1ccc2oc(-c3ccccc3F)nc2c1,1,2,.,.,.,.
Cc1cc2ncn(C(=O)c3cc([N+](=O)[O-])ccc3Cl)c2cc1C,0.95,-3,.,.,.,.
O=C1NC(=O)C(=Cc2ccccc2OCc2ccccc2F)C(=O)N1,0.94,18,.,.,.,.
Cn1c(/C=C/c2ccc(C(=O)c3ccccc3)o2)nc2ccccc21,1.1,51*,20,25,0.92,0.92
O=C1NC(=Nc2ccc(F)cc2)S/C1=C/c1ccccc1F,1.7*,112*,4,13,0.98,0.99
COc1cc(C=C2C(=O)NC(=O)NC2=O)cc(Br)c1OCc1ccc([N+](=O)[O-])cc1,0.73*,73*,19,44,0.85,0.58*
